# Where a name gives a salt, the structure may show the parent alone.
# System: Danio rerio larvae (5 dpf)
# Assay: optomotor response to blue moving lines, difference vs DMSO (percentage points (treated minus DMSO)); higher = more of the behaviour than the DMSO vehicle control
# Conditions: 10 µM; exposure time: 3 h pre-incubation + 3 h imaging
# Procedure, shortened: (§1)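 5-dpf wild-type zebrafish larvae in 96-well ProxiPlates were exposed to library drugs at 10 µM (diluted 1000× from DMSO stocks into egg water). There were 48 larvae per drug, exposed 3 h before and 3 h during imaging at 28.5 °C. Images taken every 6 s covered a 3-h program of rest, moving coloured lines and acoustic pulses, and an ImageJ macro scored movement and upper-half location. Each behaviour score is the treated-group mean minus the DMSO vehicle mean, in percentage points.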
row,Compound,optomotor response to blue moving lines
1,OCCN1C[C@H](O)[C@@H](O)[C@H](O)[C@H]1CO [Miglitol],5.95
2,COc1ccc([C@@H]2Sc3ccccc3N(CCN(C)C)C(=O)[C@@H]2OC(C)=O)cc1 [Diltiazem hydrochloride],-5.83
3,CN(C)C(=N)NC(=N)N [Metformin hydrochloride],22.6
4,Clc1ccc(COC(Cn2ccnc2)c2ccc(Cl)cc2Cl)c(Cl)c1 (centres undefined) [Miconazole nitrate],-7.42
5,CC(=O)NC[C@H]1CN(c2ccc(N3CCOCC3)c(F)c2)C(=O)O1 [Linezolid],-4.03
6,CCC(=O)O[C@]1(C(=O)SCF)[C@H](C)C[C@H]2[C@@H]3C[C@H](F)C4=CC(=O)C=C[C@]4(C)[C@@]3(F)[C@@H](O)C[C@@]21C [Fluticasone propionate],-10.1
7,CN(C)CCc1c[nH]c2ccc(C[C@H]3COC(=O)N3)cc12 [Zolmitriptan],9.9
8,O=C(O[C@@H]1C[C@@H]2C[C@H]3C[C@H](C1)N2CC3=O)c1c[nH]c2ccccc12 [Dolasetron mesylate],0.622
9,C[C@]12CC[C@@H]3c4ccc(O)cc4C[C@@H](CCCCCCCCC[S+]([O-])CCCC(F)(F)C(F)(F)F)[C@H]3[C@@H]1CC[C@@H]2O (some centres undefined),6.07
10,COc1cc(Nc2c(C#N)cnc3cc(OCCCN4CCN(C)CC4)c(OC)cc23)c(Cl)cc1Cl [Bosutinib],-9.89
11,C[C@@H]1C[C@H]2[C@@H]3CCC4=CC(=O)C=C[C@]4(C)[C@@]3(F)[C@@H](O)C[C@]2(C)[C@@]1(O)C(=O)CO [Dexamethasone],2.76
12,COc1c(C)c2c(c(O)c1C/C=C(\C)CCC(=O)O)C(=O)OC2 [Mycophenolic acid],7
13,Clc1ccccc1C(c1ccccc1)(c1ccccc1)n1ccnc1 [Clotrimazole],14.5
14,CN(CCOc1ccc(CC2SC(=O)NC2=O)cc1)c1ccccn1 (centres undefined) [Rosiglitazone],-12.4
15,NC(=O)c1ncn([C@@H]2O[C@H](CO)[C@@H](O)[C@H]2O)n1 [Ribavirin],9.25
16,CCOc1cc(CC(=O)N[C@@H](CC(C)C)c2ccccc2N2CCCCC2)ccc1C(=O)O [Repaglinide],-2.55
17,CC(C)c1nc(CN(C)C(=O)N[C@H](C(=O)N[C@@H](Cc2ccccc2)C[C@H](O)[C@H](Cc2ccccc2)NC(=O)OCc2cncs2)C(C)C)cs1 [Ritonavir],-11.8
18,CCCCC(=O)N(Cc1ccc(-c2ccccc2-c2nnn[nH]2)cc1)[C@H](C(=O)O)C(C)C [Valsartan],6.89
19,Cc1nc(Nc2ncc(C(=O)Nc3c(C)cccc3Cl)s2)cc(N2CCN(CCO)CC2)n1 [Dasatinib],-13.1

# System: Danio rerio larvae (5 dpf)
# Assay: optomotor response to green moving lines, difference vs DMSO (percentage points (treated minus DMSO)); higher = more of the behaviour than the DMSO vehicle control
# Conditions: 10 µM; exposure time: 3 h pre-incubation + 3 h imaging
# Procedure, shortened: as §1
row,Compound,optomotor response to green moving lines
1,COc1ccccc1Oc1c(NS(=O)(=O)c2ccc(C(C)(C)C)cc2)nc(-c2ncccn2)nc1OCCO [Bosentan],-5.7
2,CS(=O)(=O)CCNCc1ccc(-c2ccc3ncnc(Nc4ccc(OCc5cccc(F)c5)c(Cl)c4)c3c2)o1 [Lapatinib],0.954
3,O=C1CCc2cc(OCCCCc3nnnn3C3CCCCC3)ccc2N1 [Cilostazol],3.44
4,O=C(NCC1CCCCN1)c1cc(OCC(F)(F)F)ccc1OCC(F)(F)F (centres undefined) [Flecainide acetate],18.1
5,CC(C)[C@H]1CC[C@H](C(=O)N[C@H](Cc2ccccc2)C(=O)O)CC1 [Nateglinide],4.02
6,CC(=O)S[C@@H]1CC2=CC(=O)CC[C@]2(C)[C@H]2CC[C@@]3(C)[C@@H](CC[C@@]34CCC(=O)O4)[C@H]12 [Spironolactone],3.9
7,Nc1ncn([C@@H]2O[C@H](CO)[C@@H](O)[C@H]2O)c(=O)n1 [5-Azacytidine],1.33
8,Cc1ccc(-c2cc(C(F)(F)F)nn2-c2ccc(S(N)(=O)=O)cc2)cc1 [Celecoxib],0.469
9,CC(C)OC(=O)C(C)(C)Oc1ccc(C(=O)c2ccc(Cl)cc2)cc1 [Fenofibrate],8.84
10,N#Cc1ccc2[nH]cc(CCCCN3CCN(c4ccc5oc(C(N)=O)cc5c4)CC3)c2c1 [Vilazodone hydrochloride],-30.3
11,CC(C)(C)NC(=O)[C@@H]1C[C@@H]2CCCC[C@@H]2CN1C[C@@H](O)[C@H](Cc1ccccc1)NC(=O)[C@H](CC(N)=O)NC(=O)c1ccc2ccccc2n1 [Saquinavir mesylate],-3.04
12,CCCCCCCN(CC)CCCC(O)c1ccc(NS(C)(=O)=O)cc1 (centres undefined) [Ibutilide hemifumarate],4.88
13,Nc1nc(NC2CC2)c2ncn([C@H]3C=C[C@@H](CO)C3)c2n1 [Abacavir hemisulfate],6.07
14,CN1CCC[C@@H]1CCO[C@](C)(c1ccccc1)c1ccc(Cl)cc1 [Clemastine fumarate],4.02
15,O=C(O)C[C@H](O)C[C@H](O)/C=C/c1c(C2CC2)nc2ccccc2c1-c1ccc(F)cc1 [Pitavastatin calcium],11

# From the supplement of paper PMC9023506
